High-throughput results: PubChem BioAssay, The Scripps Research Institute Molecular Screening Center
hgDAF-12 ag: agonists of H. glycines DAF-12 nuclear receptor; 370,000 tested, 1.8% active; HEK293 GAL4-hgDAF12 UAS-luciferase reporter, agonist luminescence; normalized to butyrate control; activation, % at 6.8 µM; AID 687014;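 active means activation above a cutoff set at the mean of all screened compounds plus 3 SD, cut at about 10% in these data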;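 further: 0% = DMSO wells and 100% = sodium butyrate wells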
hcDAF12 agonist: activates DAF-12 receptor from parasite H. contortus | AID 652067 | activation, % at 6.8 µM | 370,000 tested, 1.4% active | HEK293 hcDAF-12 lit1-tk-luc reporter, luminescence; 0% DMSO, 100% Δ7-dafachronic acid;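 active means activation above the mean of all tested compounds plus 3 SD, cut at about 5.5% in these data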;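 further: 100% = response to 3 µM Δ7-dafachronic acid high control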
ssDAF12 agonist: activators of S. stercoralis DAF-12 nuclear receptor. AID 652126. activation, % at 6.8 µM. HEK293 ssDAF-12/GRIP1 lit1-tk-luc reporter, luminescence; % of 3 µM dafachronic acid response. 370,000 tested, 1% active;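 active means activation above the mean over all tested compounds plus 3 SD, cut at about 0.9% in these data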;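 further: 0% = DMSO-only wells and 100% = 3 µM delta7-dafachronic acid wells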
DAX1 inh-1: inhibits human nuclear receptor DAX1. P51843. HEK293 Gal4-DAX1 luciferase reporter, luminescence. inhibition, % at 6.75 µM. 340,000 tested, 0.99% active;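 active means inhibition above the mean over all tested compounds plus 3 SD, cut at about 4.2% in these data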;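 further: 0% = DAX1-transfected cells with DMSO and 100% = empty-vector control cells with DMSO; inhibition shows as a rise in luminescence from relieved DAX1 repression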
Target sequence (P51843 207-470 limits assumed): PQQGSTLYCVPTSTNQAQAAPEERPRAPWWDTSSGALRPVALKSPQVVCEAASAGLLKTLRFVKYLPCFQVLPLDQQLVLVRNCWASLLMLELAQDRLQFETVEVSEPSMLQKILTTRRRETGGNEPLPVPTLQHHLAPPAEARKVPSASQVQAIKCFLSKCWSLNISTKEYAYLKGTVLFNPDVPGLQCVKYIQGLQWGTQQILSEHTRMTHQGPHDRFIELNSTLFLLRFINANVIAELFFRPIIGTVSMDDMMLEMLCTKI
DAX1 inh-2: blocks DAX1 repression of SF-1 activated StAR promoter; HEK293T StAR-luciferase reporter, SF-1/DAX-1 repression relief; inhibition, % at 6.8 µM; 370,000 tested, 1.1% active;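 active means inhibition above the mean over all tested compounds plus 3 SD, cut at about 3.6% in these data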;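 further: 0% = DAX-1 cells with DMSO and 100% = cells lacking DAX-1 with DMSO; higher inhibition means more luminescence from relief of DAX-1 repression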
DAX1 conf: confirmation of human DAX1 (NR0B1) inhibitors | 2,400 tested, 87% active | AID 652134 | inhibition, % at 6.8 µM | HEK293T StAR-promoter luciferase reporter, SF-1/DAX-1 repression | shares compounds with DAX1 inh-2;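 active means inhibition above the average of every tested compound plus 3 SD, cut at about 3.8% in these data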;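 further: 0% = DAX-1 cells with DMSO and 100% = no DAX-1 control cells with DMSO; active compounds raise luminescence by relieving repression of the StAR reporter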
Target sequence (P51843 whole entry, looked up): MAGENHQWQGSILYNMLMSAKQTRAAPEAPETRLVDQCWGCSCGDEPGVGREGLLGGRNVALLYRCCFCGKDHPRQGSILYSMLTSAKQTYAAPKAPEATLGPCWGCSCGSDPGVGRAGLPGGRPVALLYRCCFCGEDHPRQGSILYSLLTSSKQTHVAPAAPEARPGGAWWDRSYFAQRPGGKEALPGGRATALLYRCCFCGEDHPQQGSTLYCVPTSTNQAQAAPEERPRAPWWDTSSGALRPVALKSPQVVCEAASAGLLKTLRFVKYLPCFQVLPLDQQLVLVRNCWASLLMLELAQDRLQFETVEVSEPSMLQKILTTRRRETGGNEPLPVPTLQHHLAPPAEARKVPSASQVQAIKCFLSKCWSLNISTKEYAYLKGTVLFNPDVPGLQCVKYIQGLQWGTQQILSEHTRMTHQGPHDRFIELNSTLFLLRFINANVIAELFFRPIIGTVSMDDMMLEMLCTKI
SF1 mutant ctr: nonselective inhibitor or artifact in SF-1 mutant DAX1 counter-screen; HEK293 StAR-luciferase, SF-1 AF2 mutant, luminescence; 2,400 tested, 78% active; shares compounds with DAX1 inh-2; inhibition, % at 6.8 µM;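 active means inhibition above the mean of all tested compounds plus 3 SD, cut at about 3% in these data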;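 further: 0% = DAX-1 transfected cells with DMSO and 100% = cells without DAX-1 with DMSO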
LXR ag: LXR-beta agonism as hcDAF-12 counter-screen | activation, % at 6.8 µM | HEK293 Gal4-LXR tk-luc reporter, luminescence, 24 h; normalized: DMSO 0%, positive control 100% | shares compounds with hcDAF12 agonist | 3,400 tested, under 10 active;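 active means mean percent activation of the reporter above a cutoff set as the average over tested compounds plus their standard deviation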
hcDAF12 ag: hcDAF-12 agonism, confirmation assay | shares compounds with hcDAF12 agonist | HEK293 hcDAF-12 lit1-tk-luc reporter, luminescence; % of Δ7-dafachronic acid response | activation, % at 6.8 µM | 3,400 tested, 61% active | AID 743032;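 active means mean activation across triplicate tests above the threshold derived from the earlier primary screen, cut at about 5.5% in these data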;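 further: 0% = DMSO only wells and 100% = 3 µM Δ7-dafachronic acid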
hgDAF12 ag: hgDAF-12 agonism, confirmation assay; shares compounds with hgDAF-12 ag; HEK293 GAL4-hgDAF12 luciferase reporter, agonist mode; percent of butyrate response; activation, % at 6.8 µM; 3,300 tested, 80% active; AID 743050;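 active means mean activation over triplicate wells above the hit cutoff derived from the earlier primary screen, cut at about 11% in these data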;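 further: 0% = DMSO low control and 100% = 2 mM sodium butyrate high control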
LXRb DAF12 ctr: counter-screen for DAF-12 agonists: agonists of human LXR-beta. activation, % at 6.8 µM. AID 743051. HEK293 Gal4-LXR luciferase reporter, 24 h. shares compounds with hgDAF-12 ag. 3,300 tested, under 10 active;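 active means mean activation of the triplicate above a set limit carried over from the primary screen, none filed active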
* marks the source's active call; other numbers are inactive results; . = no result shown. Sampled rows, rich in hits. Any-hit rate of the full collection: about 4.1%.

SMILES	hgDAF-12 ag	hcDAF12 agonist	ssDAF12 agonist	DAX1 inh-1	DAX1 inh-2	DAX1 conf	SF1 mutant ctr	hgDAF12 ag	LXRb DAF12 ctr	others
CCCC(=O)NCc1nc2ccccc2n1C	-0.4	0.6	-1.3	0.5	0.4	.	.	.	.
CC(=O)c1cccc(OCc2cc(C(=O)N3CCSCC3)no2)c1	13.7*	4.3	-0.7	1.2	4.8*	6.6*	6.3*	14.9*	0.5
Clc1ccc(N2CCN(c3cnc4ccccc4n3)CC2)cc1	0.8	-1.0	-1.3	-0.4	-0.1	.	.	.	.
COc1ccc(/C=C/C(=O)O/N=C(\N)c2ccccn2)cc1OC	29.1*	7.2*	0.1	0.8	6.2*	5.4*	3.0*	10.9*	0.5	LXR ag=0.5;hcDAF12 ag=4.0
COc1cccc(N=c2oc3ccc(OC)cc3cc2-c2nc3ccccc3[nH]2)c1	16.1*	15.4*	3.6*	2.3	4.7*	-1.1	-2.0	6.7	0.4	LXR ag=0.1;hcDAF12 ag=6.3*
CC(=O)c1cc(-c2cnn(Cc3ccccc3)c2)c(=O)n2c1CCC2	2.2	0.7	-1.4	.	0.3	.	.	.	.
CC1CN(c2nc3ccccc3nc2SCC(=O)N2CCN(S(=O)(=O)c3ccccc3)CC2)CC(C)O1 (stereo not drawn)	-3.8	-3.9	-2.2	.	-3.6	.	.	.	.
O=C1NC[C@@H](CCCCN2C[C@H](Cc3ccc(O)cc3)N(CCC3CCCCC3)C(=O)C2=O)N(Cc2ccccc2)C1=O	-1.2	-1.4	-1.6	.	-0.7	.	.	.	.
CN(C)C(=O)c1cccc(-c2cnc3c(NC=O)cc(-c4ccccc4N(C)C)cn23)c1	0.4	-0.2	-1.1	.	0.6	.	.	.	.
Cc1ccc(-c2nc(C3CCCN(S(=O)(=O)c4ccc(Cl)s4)C3)no2)cc1 (stereo not drawn)	1.0	-1.8	-1.7	.	-0.5	.	.	.	.
N/C(=N\OC(=O)c1ccccc1Cl)c1ccncc1	14.2*	6.2*	0.5	-0.2	5.6*	6.8*	5.3*	13.2*	0.8
c1cncc(-c2nc3cc4ccccc4cc3[nH]2)c1	20.6*	9.5*	1.5*	4.6*	7.8*	11.0*	5.3*	20.6*	1.1	LXR ag=1.8;hcDAF12 ag=9.6*
CN(/N=C/c1cccnc1)c1cnc2ccccc2n1	19.7*	11.6*	4.2*	2.5	7.3*	11.0*	5.8*	17.4*	1.0	LXR ag=1.1;hcDAF12 ag=10.2*
C/C(=N\Nc1cccc2cccnc12)c1ccccn1	27.5*	13.8*	2.0*	-0.7	6.3*	16.9*	7.8*	22.5*	1.3	LXR ag=1.9;hcDAF12 ag=13.3*
COC(=O)c1cn(-c2ccc3c(c2)[C@]2(CC(=O)N(C)C2c2ccccc2)C(=O)N3CC(C)C)nn1 (stereo partly drawn)	3.8	1.4	-1.4	.	0.3	.	.	.	.
CCOc1ccc(-n2c(COc3ccc(C)cc3)nnc2SCC(=O)Nc2ccc(F)c(F)c2)cc1	-0.7	-0.5	-1.4	.	-1.0	.	.	.	.
O=C(NCCNC(=O)c1ccccc1)c1ccccc1	1.0	-1.2	-0.6	0.2	0.4	.	.	.	.
CCCCc1c(-c2ccccc2OC)ncn1Cc1cc(F)cc(F)c1	-2.9	-1.8	-1.3	.	-0.1	.	.	.	.
CCC(=O)N/C(=N/c1nc(C)cc(C)n1)Nc1ccccc1	-2.2	0.7	-1.8	0.8	-0.3	.	.	.	.
CN(C)c1ccc(/C=N/NC(=O)c2ccc3c(c2)OCCO3)cc1	7.2	4.2	-0.9	0.9	3.3	.	.	.	.
COc1ccc(N2CCN(CCNS(=O)(=O)c3ccc(F)cc3)CC2)cc1	-0.5	0.4	-1.6	.	-0.9	.	.	.	.
CC(C)(C)c1cc(NC(=O)c2ccco2)no1	13.8*	13.8*	1.0*	0.7	12.7*	12.3*	7.0*	14.9*	0.6	LXR ag=1.3;hcDAF12 ag=6.2*
COc1ccc(/C=C/C(=O)Nc2ccccc2C(=O)O)cc1	14.0*	6.2*	0.4	-2.3	5.2*	7.9*	2.9	11.1*	0.6
O=C1C(=Cc2cccs2)CCc2ccccc21	18.0*	9.4*	1.4*	.	7.7*	11.9*	6.2*	18.5*	0.9	LXR ag=1.8;hcDAF12 ag=8.7*
COC(=O)c1ccc2c(c1)C(=O)/C(=C/c1ccc(O)cc1)O2	4.4	-0.5	-0.3	0.5	-0.1	.	.	.	.
SMILES	hgDAF-12 ag	hcDAF12 agonist	ssDAF12 agonist	DAX1 inh-1	DAX1 inh-2	DAX1 conf	SF1 mutant ctr	hgDAF12 ag	LXRb DAF12 ctr	others
CCOC(=O)c1ccc(Nc2ccc(C(C)=O)cc2)cc1	21.1*	7.7*	1.3*	.	9.0*	7.0*	5.7*	18.7*	0.6	LXR ag=1.4;hcDAF12 ag=10.2*
Cc1ccnc(NC(=O)COc2ccc3c(c2)CCC3)c1	13.9*	5.2	-0.4	-2.7	13.8*	12.2*	4.2*	12.3*	0.9
COc1ccc2nc(NC(=O)C3COc4ccccc4O3)sc2c1 (stereo not drawn)	18.7*	6.4*	0.4	0.9	5.6*	12.3*	7.6*	11.5*	0.6
CSc1ccccc1OCc1cc(C(=O)N(C)Cc2ccc(C)o2)no1	5.7	2.2	-1.2	0.7	1.7	.	.	.	.
O=C(N/N=C/c1sc(=O)[nH]c1-[n+]1ccccc1)c1ccccc1[O-]	1.5	1.3	-1.4	-1.3	0.7	.	.	.	.
COC(=O)[C@]12C[C@H](CC(=O)NCCc3ccccc3OC)C(=O)N(Cc3cccc4ccccc34)C1=C[C@H](C1CCCC1)O[C@@H]2C	2.2	-1.2	-0.9	.	-0.5	.	.	.	.
c1ccc2oc(-c3csc(NCC4CCCO4)n3)cc2c1 (stereo not drawn)	14.9*	4.0	1.1*	0.9	10.1*	12.2*	7.0*	15.1*	0.9
CCOC(=O)c1sc2nc(NC(=O)C(C)(C)C)sc2c1C	13.9*	3.8	0.5	0.7	5.2*	4.1*	0.5	6.0	0.6
O=C(Nc1cccc(F)c1)c1ccc(-n2cncn2)c2ccoc12	17.3*	9.4*	0.2	.	9.0*	15.7*	5.4*	17.5*	1.0	LXR ag=1.9;hcDAF12 ag=9.5*
Cc1ccc(O)c(C(=O)CC(=O)c2ccccc2Cl)c1	22.5*	3.3	-0.2	5.3*	5.0*	-0.1	1.6	4.7	0.2
Oc1ccc(/C=N\Nc2cc(N3CCOCC3)nc(N3CCOCC3)n2)c(O)c1	-1.0	-2.3	-1.7	-1.9	-0.6	.	.	.	.
